# According to PubChem BioAssay (NCI):
# This is part of a sample that, as a whole, favours compounds with a hit. Of some 83,000 tested, about 20% had one in any assay.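 Single-dose data. Exposure time 48 hours. Values below 10 considered active.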 A number with no mark means an inactive call. Calls of active or inactive are those of the source.
# Key:
# Assay in all cases: NCI-60 one-dose screen, 48 h (100 = growth as untreated, 0 = no growth, -100 = all killed)
# Conditions in all cases: 10 µM unless noted
# [1] = tested on: HCT-15 colon
# [2] = tested on: HT29 colon
# [3] = tested on: SNB-75 CNS
# [4] = tested on: SNB-19 CNS
# [5] = tested on: U251 CNS
# [6] = tested on: PC-3 prostate
# [7] = tested on: SK-MEL-5 melanoma
# [8] = tested on: UACC-62 melanoma
# [9] = tested on: LOX IMVI melanoma
# [10] = tested on: SK-MEL-28 melanoma
Structure (SMILES),growth [1],growth [2],growth [3],growth [4],growth [5],growth [6],growth [7],growth [8],growth [9],growth [10]
O=C(Nc1cccc(-c2ccc(N3CCOCC3)nn2)c1)Nc1cccc(C(F)(F)F)c1,68.3%,91.2%,111%,86.6%,71.2%,31.4%,41.9%,43.2%,70.2%,88.7%
COc1ccc2cc1Oc1ccc(cc1)C[C@H]1c3c(cc4c(c3Oc3cc5c(cc3OC)CCN(C)[C@@H]5C2)OCO4)CCN1C,27%,4.38% (active),71.4%,75.9%,26.8%,43.9%,-97% (active),34.4%,-41.7% (active),-54.9% (active)
C#CCNC(=O)[C@H](CC)[C@H]1CC[C@H](C)[C@H]([C@@H](C)[C@H](O)[C@H](C)C(=O)[C@H](CC)C2O[C@]3(C=CC(=O)[C@]4(CC[C@@](C)([C@H]5CC[C@](O)(CC)[C@H](C)O5)O4)O3)[C@H](C)C[C@@H]2C)O1 (stereo not given in full),28.8%,29.3%,-19.5% (active),42.1%,52.2%,21%,7.94% (active),41.3%,32.3%,58.6%
C=C1C(=O)O[C@H]2[C@H]1CC/C(Cn1cc(-c3ccccc3)nn1)=C\CC[C@@]1(C)O[C@@H]21,-70.4% (active),-58.3% (active),64.2%,68.1%,50.2%,37.3%,21%,-45.2% (active),-84.7% (active),-26.9% (active)
CC(=O)Oc1ccc(/C(=C(\C)c2ccc(Cl)cc2)c2ccc(OCCN3CCCCC3)cc2)cc1,-16.3% (active),-25.9% (active),41.7%,42.2%,18.3%,28.1%,37.1%,42.8%,-65% (active),-48.5% (active)
COC(=O)c1c(C)nc(C)c2c1C(=O)C(Br)=C(NCc1ccccc1)C2=O,11.6%,6.01% (active),100%,41.7%,20.1%,16.1%,-96.5% (active),-10.8% (active),6.45% (active),56.4%
COCCn1cc(-c2csc(-c3cn(C)c4ccc(Br)cc34)n2)c2cccnc21,12.1%,26%,75.6%,78.5%,51.4%,38.1%,71%,70.5%,-55.1% (active),74.9%
O=C(CN1C(=O)S/C(=C\C(Cl)=C\c2ccccc2)C1=O)NCCc1ccc(O)cc1,0.727% (active),16.6%,22%,34.3%,19.3%,24.7%,46%,8.67% (active),-51.5% (active),20.7%
C=CCOC(=O)Nc1cccn([C@H](Cc2ccccc2)C(=O)NCCC(C)C)c1=O,111%,99.7%,91.1%,85.9%,101%,92.3%,102%,97.1%,90.8%,97.6%
COc1cc2c(c(OC)c1OC)CCC(c1cccc(C(=O)Nc3ccc(C#N)cc3)c1)O2 (stereo not given),59.7%,69.3%,57.3%,58.7%,64.2%,14%,-12.7% (active),24.6%,39.5%,58.8%
COc1ccc2[nH]c(C(=O)N3CCN(C(=O)OCc4ccc5c(Cl)cc(Cl)c(O)c5n4)CC3)cc2c1,-44.2% (active),-67.1% (active),-98.5% (active),35.3%,-97.9% (active),-73.4% (active),-99% (active),-97.4% (active),-95.3% (active),-95.8% (active)
CCN1CCN(C(=O)[C@]23CCC(C)(C)C[C@@H]2C2=CC[C@@H]4[C@@]5(C)CCC(=O)C(C)(C)[C@@H]5CC[C@@]4(C)[C@]2(C)CC3)CC1,33.6%,8.29% (active),15.6%,71.1%,46.8%,26.1%,49.2%,47.3%,43.8%,64.3%
CCN(CC)S(=O)(=O)c1ccc(S(=O)(=O)N2CCC[C@@H](C(=O)N3CCN(c4nc(C(C)C)no4)CC3)C2)cc1,92.2%,87.8%,56.4%,64.2%,85.3%,76.2%,17.2%,59.7%,54%,91%
COc1ccc(/C=C/C(=O)c2cccc(OCCCCOc3cccc(C(=O)/C=C/c4ccc(OC)c(OC)c4)c3)c2)cc1OC,80.9%,92%,67.8%,81.6%,84.8%,67%,9.83% (active),57.7%,61.7%,86%
